Assay [1] relates to Wnt5a (protein binding on small-molecule microarray). Put plainly: Wnt5a binders on small-molecule microarray, primary screen, biophysical, 635/667 nm fluorescence (AID 1142).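 Also: fluorescence read at 667 nm with signal to noise per printed feature.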 The settings on record: 635 nm fluorescence, higher = more signal.
Assay [2] is described as follows: cell viability in Huh7 cells, primary screen, cytotoxicity control for HCV replication inhibitor project, CellTiter-Glo luminescence, basal, 48 h (AID 1143).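 Also: Huh7 hepatoma cells carrying a hepatitis C replication reporter with no stimulus; test concentration not given here.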 The following applies: Huh7 HCV replicon, higher = more signal, called active from +8 up or from −8 down.
Assay [3] is described as follows: CREB reporter modulators without forskolin, primary screen, cell-based, PC12, CRE-LacZ reporter, unstimulated (AID 1145). The following applies: no forskolin, luminescence, 4.5 h, higher = more signal, called active from +8 up or from −8 down.
A short description of assay [4]: CREB reporter modulators under forskolin, primary screen, cell-based, PC12, CRE-LacZ reporter, forskolin-stimulated (AID 1146).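 Also: PC12 cells with 6xCRE LacZ reporter stimulated by forskolin 10 µM; beta-galactosidase reporter signal reflecting CREB driven transcription.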 The following applies: luminescence, 4.5 h, higher = more signal, called active from +8 up or from −8 down.
Assay [5] has as its target Streptavidin (Streptomyces avidinii) (UniProt P22629). Put plainly: streptavidin binders on small-molecule microarray, primary screen, artefact control for SMM compound annotation, biophysical, 635/667 nm fluorescence (AID 1147).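 Also: signal reflects streptavidin binding to arrayed compounds as a control protein.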 The settings on record: streptavidin binding, higher = more signal.
The nature of assay [6]: small-molecule binders of probe aInhba, primary screen, biochemical, small-molecule microarray, 635/667 nm fluorescence (AID 1148).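 Also: score merges 667nm spot fluorescence with signal-to-noise for antibody binding to printed compounds.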 The following applies: higher = more signal.
In assay [7] the target is Torsin-1A (Homo sapiens) (UniProt O14656). The assay is described as follows: torsin A binders from cell lysate, primary screen, small-molecule microarray, wild-type, 635/667 nm (AID 1149). The settings on record: COS7 hTOR1A-WT lysate, 635 nm fluorescence, higher = more signal.
The target is the same in assay [8]. Put plainly: small-molecule binders of mutant TOR1A in lysate, primary screen, cell lysate, small-molecule microarray, COS7 lysate, 635/667 nm fluorescence (AID 1150).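 Also: score pools 667 nm emission and signal to noise measuring lysate protein binding.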 The following applies: COS7 hTOR1A mutant lysate, 635 nm fluorescence, higher = more signal.
The test system of assay [9] is Sonic hedgehog protein (Shh). Put plainly: small-molecule binders of Shh protein, primary screen, biochemical, small-molecule microarray, 635/667 nm fluorescence (AID 1151).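 Also: Shh protein binding to compounds spotted on small-molecule microarray slides; score combines spot fluorescence intensity with signal-to-noise across triplicate slides.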 The following applies: small-molecule microarray binding, 635 nm fluorescence; higher = more signal.

SMILES strings stand for the structures. Active and inactive are the calls of the source.

Chain of Streptavidin (Streptomyces avidinii) (P22629 whole entry, looked up): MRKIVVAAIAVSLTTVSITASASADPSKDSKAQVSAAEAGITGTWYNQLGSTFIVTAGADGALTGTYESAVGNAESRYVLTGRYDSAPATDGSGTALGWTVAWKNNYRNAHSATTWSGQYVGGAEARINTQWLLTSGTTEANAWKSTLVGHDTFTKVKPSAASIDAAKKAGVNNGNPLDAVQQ
Chain of Torsin-1A (Homo sapiens) (O14656 whole entry, looked up): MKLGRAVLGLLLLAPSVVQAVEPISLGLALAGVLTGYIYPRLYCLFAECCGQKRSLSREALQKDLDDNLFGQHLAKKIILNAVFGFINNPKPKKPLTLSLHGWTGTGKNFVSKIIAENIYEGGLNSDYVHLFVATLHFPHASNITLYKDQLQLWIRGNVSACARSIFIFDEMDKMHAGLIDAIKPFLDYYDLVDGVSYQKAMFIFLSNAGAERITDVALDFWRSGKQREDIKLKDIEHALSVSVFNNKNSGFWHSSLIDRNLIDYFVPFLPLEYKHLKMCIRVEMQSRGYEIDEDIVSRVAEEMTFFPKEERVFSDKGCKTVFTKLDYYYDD

On to `C=CC[C@]1(C(=O)NCC(O)CO)N=C(c2ccc(OCCCO)cc2)O[C@H]1c1ccccc1` (stereo partly drawn), for which the composite z-score in assay [1] is 0.621; in assay [5] it was 0.0012; in assay [6], -0.146; in assay [7], 2.71; in [8] it was 3.09; in assay [9], -0.559. In addition, the z-score in assay [2] was -0.371 (inactive); in [3], 1.37 (inactive); in [4] it was -0.804 (inactive).

In the case of `C[N+](C)(C)CCCC[C@@H]1NC(=O)[C@H]2C[C@@H](C(=O)NCc3ccc(F)cc3)[C@@H](c3cccc(OCCO)c3)N2C1=O`, the composite z-score in assay [1] was 0.141; in [5] it was -0.326; in assay [6], -0.0963; in [7], 0.55; in [8], 1.07; in assay [9], 1.4. For the same compound, the figures for the z-score in [2], in assay [3] and in [4] were -0.533 (inactive), 1.23 (inactive) and -0.396 (inactive), respectively.

On to `[N-]=[N+]=NCc1ccccc1C[C@]1(C(N)=O)N=C(c2ccc(OCCCO)cc2)O[C@H]1c1ccccc1CN=[N+]=[N-]`, for which the composite z-score in assay [1] is 0.447; in assay [5], 1.68; in assay [6] it was 0.17; in [7], 0.105; in assay [8] it was 0.369; in assay [9], -0.742. Further, the z-score was -5.2 (inactive) in [2], 1.08 (inactive) in [3] and -0.375 (inactive) in assay [4].

Turning to `C=C(COC)/C(=C/C[C@@H](OC(C)=O)c1cccc(OCCO)c1)c1cc(C(=O)OC)ccc1OC`, the composite z-score is 0.0467 in assay [1]; -0.798 in assay [5]; -0.0221 in assay [6]; 0.284 in assay [7]; -0.0193 in assay [8]; 0.654 in [9]. The z-score in assay [2] is -1.42 (inactive); in assay [3], 4.69 (inactive); in assay [4], -1.89 (inactive).

As for `CC(C)N1CC=CC23O[C@@H]4/C=C\CCCOC(=O)C4[C@H]2C(=O)N(CCO)[C@@H]3C1=O` (stereo partly drawn), the composite z-score in assay [1] was -0.0732; in assay [5], -0.0353; in assay [6], -0.0695; in [7], -0.373; in assay [8], -0.582; in [9], 0.289. Moreover, the z-score in [2] is -1.04 (inactive); in [3], -0.358 (inactive); in [4] it was -0.457 (inactive).

Take `CO[C@@H]1COC(=O)CC=C[C@H](C)COC(=O)[C@H](Cc2ccccc2)NC(=O)CC=C[C@H]1C`: the composite z-score in assay [1] was -0.108; in assay [5], -0.457; in assay [6], -0.438; in assay [7], 1.46; in assay [8], 0.793; in assay [9], 1.73. Further, the z-score in assay [2] is -0.87 (inactive); in assay [3], -0.202 (inactive); in [4], -1.63 (inactive).

For the compound `CO[C@H]1COC(=O)CC=C[C@@H](C)COC(=O)[C@@H](C)NC(=O)CC=C[C@@H]1C`, the composite z-score is 0.272 in assay [1]; -0.697 in assay [5]; -0.218 in assay [6]; 2.49 in assay [7]; 0.711 in assay [8]; 2.06 in [9]. Besides, the z-score in assay [2] is -3.48 (inactive); in assay [3], 0.608 (inactive); in assay [4], -1.09 (inactive).

`CC/C=C/C(=O)N(C[C@@H]1CCCO1)[C@@H]1CC(C(=O)NCCO)=C[C@H](Oc2c(I)cc(CO)cc2OC)[C@H]1O`: the composite z-score in assay [1] is -0.0308; in [5], -0.0512; in assay [6] it was -0.128; in [7], 0.553; in assay [8], 0.267; in [9] it was 0.239. Besides, the z-score in assay [2] was -1.97 (inactive); in [3], 0.858 (inactive); in [4], -2.41 (inactive).

On to `CO[C@H]1COC(=O)[C@H](Cc2ccccc2)NC(=O)CC=C[C@@H](C)[C@H](OC)COC(=O)CC=C[C@@H]1C`, for which the composite z-score was 0.175 in assay [1]; -0.129 in [5]; -0.0954 in assay [6]; 0.109 in assay [7]; 0.189 in assay [8]; 0.549 in assay [9]. The z-score in [2] is -1.21 (inactive); in assay [3], -0.567 (inactive); in assay [4], -1.15 (inactive).

On to `O=C(NCc1ccccc1)[C@@]1(CCS(=O)(=O)c2ccccc2)COC(c2ccc(OCCCO)cc2)=N1`, for which the composite z-score is 0.23 in assay [1]; 2 in assay [5]; 0.281 in assay [6]; 0.911 in assay [7]; 0.576 in assay [8]; 0.331 in [9]. In addition, the z-score in [2] is -3.07 (inactive); in assay [3] it was -0.137 (inactive); in assay [4], -2.67 (inactive).

Regarding `Cc1ccc(S(=O)(=O)c2cc3oc2CC[C@@H](CO)NC(=O)N(C)Cc2cn(nn2)C[C@H](Cc2ccccc2)NC3=O)cc1`, the composite z-score in assay [1] was -0.0319; in assay [5], -0.183; in [6], -0.0335; in [7], 0.285; in assay [8], 0.501; in [9] it was 0.0007. Besides, the z-score is -0.0124 (inactive) in assay [2], -0.332 (inactive) in [3] and -0.58 (inactive) in [4].

On to `CO[C@H]1COC(=O)CC=C[C@H](C)[C@@H](OC)COC(=O)CC=C[C@@H]1C`, for which the composite z-score is 0.27 in assay [1]; -0.538 in assay [5]; -0.227 in [6]; 2.03 in [7]; 0.621 in assay [8]; 1.32 in assay [9]. In addition, the z-score in assay [2] is -0.909 (inactive); in assay [3] it was 0.786 (inactive); in [4] it was -0.0885 (inactive).

As to `C=CCC(OC(C)=O)[C@@H]1[C@@H](N(Cc2cc3ccccc3o2)C(=O)c2ccc(C)cc2)c2cc(OCCCO)ccc2N1C(=O)c1ccc2ccccc2n1` (stereo partly drawn), the composite z-score in [1] was -0.0502; in assay [5] it was 0.184; in [6] it was -0.0266; in assay [7], 0.369; in assay [8], -0.368; in [9], 0.609. In addition, the z-score in [2] is -0.17 (inactive); in assay [3] it was 5.44 (inactive); in [4], -0.273 (inactive).

As for `CN(C)CCCC[C@@H]1NC(=O)[C@@H]2C[C@H](C(=O)O)[C@H](c3ccc(O)cc3)N2C1=O`, the composite z-score in assay [1] is 0.471; in assay [5], 0.0842; in [6], 0.174; in assay [7], 0.939; in [8], 0.395; in assay [9], 1.92. Also, the z-score in assay [2] was -3.87 (inactive); in assay [3], 0.415 (inactive); in assay [4], -0.183 (inactive).

`COc1cccc([C@@H]2[C@@H](C)CC[C@H]3C(=O)N4[C@H](c5cccc(OC)c5)[C@@H](C)CC[C@H]4C(=O)N23)c1`: the composite z-score is 0.0508 in assay [1]; 0.258 in assay [5]; 0.054 in [6]; 0.504 in [7]; 0.824 in assay [8]; 0.944 in assay [9]. Further, the z-score in [2] is -1.88 (inactive); in assay [3], 1.38 (inactive); in assay [4], -1.18 (inactive).

For `O=C1O[C@@H](c2ccccc2)[C@@H](c2ccccc2)N2[C@@H](c3ccccc3OCCO)[C@]3(C(=O)Nc4ccc(C#CC5=CCCCC5)cc43)[C@@H](C(=O)O)[C@H]12`, the composite z-score in assay [1] is 0.26; in assay [5], 0.841; in assay [6] it was -0.0006; in assay [7] it was 0.13; in assay [8], 0.261; in [9], 0.195. The z-score in assay [2] is -4.37 (inactive); in assay [3] it was 0.245 (inactive); in assay [4] it was 13.7 (active).

On to `COC(=O)C1=C(C)N(Cc2ccccc2)c2c(C(=O)OC)c(C(=O)OC)c(C(=O)OC)c(=O)n2[C@@H]1c1ccccc1`, for which the composite z-score amounted to 0.191 in [1]; 0.125 in assay [5]; 0.0503 in assay [6]; 0.285 in assay [7]; 0.505 in [8]; 0.426 in [9]. Further, the results for the z-score in [2], in assay [3] and in assay [4] were -0.233 (inactive), 4.26 (inactive) and -1.23 (inactive), respectively.

For the origin of these results see PubChem BioAssay.
